Measured values reported in PubChem BioAssay (Tox21).
Results filed as inconclusive are left out. Activity calls are given as the source filed them. Unless noted, the call rests on the fitted dose curve; in most records, active means well fitted curve in the direction sought with a large enough effect in the repeat runs; inconclusive means weak or mixed curves; inactive means no such curve, though single readings can be large; an effect the other way counts as inactive or inconclusive.

Tests used:
[1] = qHTS assay for small molecule agonists of the p53 signaling pathway (AID 651631; calls by dose curve; further: nearly all actives have a fitted effect of over 15% in size)
How it was run: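 Agonist mode screen using a stably integrated beta-lactamase gene under p53 response elements in HCT-116 cells. Compound exposure lasts 16 h at 37 °C; fluorescence intensity is measured following 2 h FRET substrate loading.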

[2] = qHTS assay for small molecules that induce genotoxicity in human embryonic kidney cells expressing luciferase-tagged ATAD5 (AID 651632); further: nearly all actives have a fitted effect of over 15% in size
How it was run: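 Genotoxicity read-out via ATAD5-luciferase: HEK293T cells, 16 hr compound incubation at 37C, Amplite detection.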

[3] = qHTS assay for small molecule agonists of the p53 signaling pathway - cell viability (AID 651633; calls by dose curve;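 further: p53RE-bla HCT reporter cells with a stable beta-lactamase p53 reporter; series mostly up to about 83 µM; nearly all actives have a fitted effect of over 30% in size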)
How it was run: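 Viability counter-read: CellTiter-Glo luminescence (30 min, room temperature) in the same p53RE-bla plates. These plates had been exposed to compounds for 16 h at 37 C.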

[4] = qHTS assay for small molecules that induce genotoxicity in human embryonic kidney cells expressing luciferase-tagged ATAD5 - cell viability (AID 651634; calls by dose curve; further: nearly all actives have a fitted effect of over 25% in size)
How it was run: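 Live-cell protease activity (CellTiter-Fluor, fluorescence) indicates viability. HEK293T cells with luciferase-tagged ATAD5; 15.5 hr compound treatment at 37C.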

[5] = qHTS assay to test for compound auto fluorescence at 590 nm (red) in HepG2 cells (AID 720674)
How it was run: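 We screened compounds on adherent HepG2 cells, incubating them for an hour at 37 C in 5% CO2 before reading emission at 590 nm under 540 nm excitation; values reflect equivalence to Rose Bengal sodium fluorescence.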

[6] = qHTS assay to test for compound auto fluorescence at 535 nm (green) in HepG2 cells (AID 720675)
[7] = qHTS assay to test for compound auto fluorescence at 460 nm (blue) in HEK293 cells (AID 720678)
How it was run: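 Measured: blue fluorescence (Ex 405/Em 460 nm) of compound-treated HEK293 cells, incubated overnight at 37C with 5% CO2 and scaled to triamterene equivalents.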

[8] = qHTS assay to test for compound auto fluorescence at 590 nm (red) in HEK293 cells (AID 720679)
How it was run: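 Using HEK293 cells at 2,000 per well, the screen added 23 nL of each compound after cell attachment and incubated overnight (37C, 5% CO2). The plate reader then captured red-label fluorescence, Ex/Em 540/590nm.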

[9] = qHTS assay for small molecule disruptors of the mitochondrial membrane potential (AID 720635)
How it was run: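 Mitochondrial membrane potential tracked with Mito-MPS dye, red aggregates (ex 540/em 590 nm) against green monomers (ex 490/em 535 nm). Compound treatment 1 hr at 37C, dye 30 min in HepG2.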

[10] = qHTS assay for small molecule disruptors of the mitochondrial membrane potential - cell viability (AID 720634; calls by dose curve;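 further: human HepG2 liver cancer cells; series mostly up to about 83 µM; nearly all actives have a fitted effect of over 20% in size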)
How it was run: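 Human hepatoma HepG2 cells were treated for 1 hr with test chemicals, then given m-MPI dye and CellTiter-Glo. Cell viability reflects luminescence proportional to cellular ATP.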
On the % scale 0 is the no-effect control and ±100 the full control effect.

Cc1ccc(=O)n(-c2ccccc2)c1
inactive: outcome [1] | Potency [2] | outcome [3] | Potency [4] | outcome [5] | outcome [6] | outcome [7]

Cc1cccn2c(=O)c(-c3nnn[nH]3)cnc12
inactive: outcome [1] | Potency [2] | outcome [3] | Potency [4] | outcome [5] | outcome [6] | outcome [7] | outcome [8]

Cc1c(NC(C)C)c(=O)n(-c2ccccc2)n1C
inactive: outcome [1] | Potency [2] | outcome [3] | Potency [4] | Potency [9] | outcome [5] | outcome [6] | outcome [7] | outcome [8]

COc1ccc2c(c1)c(CC(=O)OCC(=O)O)c(C)n2C(=O)c1ccc(Cl)cc1
inactive: outcome [1] | Potency [2] | outcome [3] | Potency [10] | outcome [5] | outcome [6] | outcome [7] | outcome [8]

NS(=O)(=O)c1cc2c(cc1Cl)NC(C1CC3C=CC1C3)NS2(=O)=O (centres undefined)
inactive: outcome [1] | Potency [2] | outcome [3] | Potency [4] | Potency [10] | outcome [5] | outcome [6] | outcome [7] | outcome [8]

COC(=O)c1cc(C(=O)OC)cc(S(=O)(=O)O)c1
inactive: outcome [1] | Potency [2] | outcome [3] | Potency [4] | Potency [9] | outcome [5] | outcome [6] | outcome [7]

c1ccc([C@H]2CN3CCSC3=N2)cc1
inactive: outcome [1] | Potency [2] | outcome [3] | Potency [4] | Potency [10] | outcome [5] | outcome [6] | outcome [7] | outcome [8]

NS(=O)(=O)c1cc(C(=O)O)cc(N2CCCC2)c1Oc1ccccc1
inactive: outcome [1] | Potency [2] | outcome [3] | Potency [4] | Potency [10] | outcome [5] | outcome [6] | outcome [7] | outcome [8]

C1CN(CCOCCN2CCOCC2)CCO1
inactive: outcome [1] | Potency [2] | outcome [3] | Potency [4] | Potency [10] | outcome [5] | outcome [6] | outcome [7] | outcome [8]

CCC(C)C1CCCCC1=O (centres undefined)
inactive: outcome [1] | Potency [2] | outcome [3] | Potency [10] | Potency [9] | outcome [5] | outcome [6] | outcome [7] | outcome [8]

Nc1nc2c(ncn2COC(CO)CO)c(=O)[nH]1
inactive: outcome [1] | Potency [2] | outcome [3] | Potency [4] | outcome [5] | outcome [6] | outcome [7] | outcome [8]

COc1ccccc1OCC(O)CN1CCN(CC(=O)Nc2c(C)cccc2C)CC1 (centres undefined)
inactive: outcome [1] | Potency [2] | outcome [3] | Potency [4] | Potency [10] | outcome [5] | outcome [6] | outcome [7] | outcome [8]

CN1CCN(c2cc3c(cc2F)c(=O)c(C(=O)O)cn3-c2ccc(F)cc2)CC1
inactive: outcome [1] | Potency [2] | outcome [3] | Potency [4] | outcome [5] | outcome [6] | outcome [7] | outcome [8]

CC/C=C\CCOC(C)=O
inactive: outcome [1] | Potency [2] | outcome [3] | Potency [4] | Potency [10] | outcome [5] | outcome [6] | outcome [7] | outcome [8]

CCc1nccnc1CC
inactive: outcome [1] | Potency [2] | outcome [3] | Potency [4] | outcome [5] | outcome [6] | outcome [7] | outcome [8]

CCC(C)S (centres undefined)
inactive: activation [1] -2.85% [at 3.72 µM] | activation [2] 1.12% [at 3.63 µM] | activity change, negative = cytotoxicity [3] -9.49% [at 3.63 µM] | activity, negative = cytotoxicity [4] -7.36% [at 3.63 µM] | activity change, negative = cytotoxicity [10] 9.33% [at 3.63 µM] | fluorescence, relative to Rose Bengal [5] -0.0609% [at 3.72 µM] | fluorescence, % of fluorescein control [6] -0.0052% [at 3.72 µM] | fluorescence, % of triamterene [7] 0.0233% [at 3.72 µM] | fluorescence, % of fluorescent control [8] 0.243% [at 3.72 µM]

CCCCCOC(=O)CCCCC
inactive: outcome [1] | Potency [2] | outcome [3] | Potency [4] | outcome [5] | outcome [6] | outcome [7] | outcome [8]

O=C1CCCCCCCCCCCN1
inactive: outcome [1] | Potency [2] | outcome [3] | Potency [10] | Potency [9] | outcome [5] | outcome [6] | outcome [7] | outcome [8]

CCCc1cc(C(N)=S)ccn1
inactive: outcome [1] | Potency [2] | outcome [3] | Potency [4] | Potency [9] | outcome [5] | outcome [6] | outcome [7] | outcome [8]

CC(C(=O)O)c1ccc(CC2CCCC2=O)cc1 (centres undefined)
inactive: outcome [1] | Potency [2] | outcome [3] | Potency [4] | Potency [9] | outcome [5] | outcome [6] | outcome [7] | outcome [8]

CCCCCCOC(=O)CCCCC(=O)OCCCCCC
inactive: outcome [1] | Potency [2] | outcome [3] | Potency [10] | Potency [9] | outcome [5] | outcome [6] | outcome [7] | outcome [8]

Nc1ccccc1S(=O)(=O)O
inactive: outcome [1] | Potency [2] | outcome [3] | Potency [4] | outcome [5] | outcome [6] | outcome [7] | outcome [8]

CN(C)CCCNCCCN(C)C
inactive: outcome [1] | Potency [2] | outcome [3] | Potency [4] | outcome [5] | outcome [6] | outcome [7] | outcome [8]

O=[N+]([O-])c1ccc(F)cc1F
inactive: outcome [1] | Potency [2] | outcome [3] | Potency [4] | Potency [9] | outcome [5] | outcome [6] | outcome [7] | outcome [8]

O=C(O)CNC(=O)c1ccc([N+](=O)[O-])cc1
inactive: outcome [1] | Potency [2] | outcome [3] | Potency [4] | Potency [9] | outcome [5] | outcome [6] | outcome [7] | outcome [8]

CC(=O)Nc1ccc(S(N)(=O)=O)cc1
inactive: outcome [1] | Potency [2] | outcome [3] | Potency [4] | outcome [5] | outcome [6] | outcome [7]

CCN(CC)CCOCCOC(=O)C1(c2ccccc2)CCCC1
inactive: outcome [1] | Potency [2] | outcome [3] | Potency [4] | Potency [10] | outcome [5] | outcome [6] | outcome [7] | outcome [8]

COC(=O)[C@@H](N)Cc1ccc(O)c(O)c1
inactive: outcome [1] | outcome [3] | Potency [4] | Potency [10] | Potency [9] | outcome [5] | outcome [6] | outcome [7] | outcome [8]
